Experimental data taken from ChEMBL document CHEMBL3988442, “University of Dundee, Small-Polar-MMV Screening Library” (2021).
For some assays here: Results with a measured potency or affinity are listed apart.

Columns and labels:
Design in all cases: scale not given: direction of the effect not stated beside the values
[1] = target: Protein translocase subunit SecA (Escherichia coli (strain K12)) (UniProt P10408); experiment: Assay to Identify E. coli SecA ATPase Inhibitors; type: functional; settings: 30 µM
Protein translocase subunit SecA (Escherichia coli (strain K12)), sequence (P10408 whole entry): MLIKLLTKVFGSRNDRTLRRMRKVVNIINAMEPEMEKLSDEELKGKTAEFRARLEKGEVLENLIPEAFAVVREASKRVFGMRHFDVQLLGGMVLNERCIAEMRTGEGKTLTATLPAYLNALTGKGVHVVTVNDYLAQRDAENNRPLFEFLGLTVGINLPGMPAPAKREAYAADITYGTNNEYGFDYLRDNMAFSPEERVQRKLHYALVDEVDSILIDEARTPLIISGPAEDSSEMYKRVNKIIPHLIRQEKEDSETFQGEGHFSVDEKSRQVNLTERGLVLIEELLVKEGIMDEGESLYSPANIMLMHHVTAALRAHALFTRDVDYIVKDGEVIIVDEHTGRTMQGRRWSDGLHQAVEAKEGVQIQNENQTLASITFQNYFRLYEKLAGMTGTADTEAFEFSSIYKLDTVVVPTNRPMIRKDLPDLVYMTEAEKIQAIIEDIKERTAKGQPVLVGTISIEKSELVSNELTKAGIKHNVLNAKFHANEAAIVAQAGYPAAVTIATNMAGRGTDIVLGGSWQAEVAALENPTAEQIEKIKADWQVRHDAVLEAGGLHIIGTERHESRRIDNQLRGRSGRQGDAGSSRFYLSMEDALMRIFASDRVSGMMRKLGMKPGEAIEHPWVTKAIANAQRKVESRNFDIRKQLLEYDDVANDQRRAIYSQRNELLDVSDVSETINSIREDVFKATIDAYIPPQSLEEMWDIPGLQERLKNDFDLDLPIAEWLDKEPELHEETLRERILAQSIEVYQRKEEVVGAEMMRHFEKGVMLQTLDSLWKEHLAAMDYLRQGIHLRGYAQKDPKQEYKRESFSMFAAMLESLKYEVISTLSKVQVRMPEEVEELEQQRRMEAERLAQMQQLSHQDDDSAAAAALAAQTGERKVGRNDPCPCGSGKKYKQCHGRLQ

[2] = target: T1, Ubiquitin-activating enzyme e1, putative (Leishmania donovani (strain BPK282A1)) (UniProt E9BSI1); experiment: Leishmania donovani Ubiquitin Activating Enzyme (LdE1); type: functional; settings: 30 µM
T1 sequence (whole entry): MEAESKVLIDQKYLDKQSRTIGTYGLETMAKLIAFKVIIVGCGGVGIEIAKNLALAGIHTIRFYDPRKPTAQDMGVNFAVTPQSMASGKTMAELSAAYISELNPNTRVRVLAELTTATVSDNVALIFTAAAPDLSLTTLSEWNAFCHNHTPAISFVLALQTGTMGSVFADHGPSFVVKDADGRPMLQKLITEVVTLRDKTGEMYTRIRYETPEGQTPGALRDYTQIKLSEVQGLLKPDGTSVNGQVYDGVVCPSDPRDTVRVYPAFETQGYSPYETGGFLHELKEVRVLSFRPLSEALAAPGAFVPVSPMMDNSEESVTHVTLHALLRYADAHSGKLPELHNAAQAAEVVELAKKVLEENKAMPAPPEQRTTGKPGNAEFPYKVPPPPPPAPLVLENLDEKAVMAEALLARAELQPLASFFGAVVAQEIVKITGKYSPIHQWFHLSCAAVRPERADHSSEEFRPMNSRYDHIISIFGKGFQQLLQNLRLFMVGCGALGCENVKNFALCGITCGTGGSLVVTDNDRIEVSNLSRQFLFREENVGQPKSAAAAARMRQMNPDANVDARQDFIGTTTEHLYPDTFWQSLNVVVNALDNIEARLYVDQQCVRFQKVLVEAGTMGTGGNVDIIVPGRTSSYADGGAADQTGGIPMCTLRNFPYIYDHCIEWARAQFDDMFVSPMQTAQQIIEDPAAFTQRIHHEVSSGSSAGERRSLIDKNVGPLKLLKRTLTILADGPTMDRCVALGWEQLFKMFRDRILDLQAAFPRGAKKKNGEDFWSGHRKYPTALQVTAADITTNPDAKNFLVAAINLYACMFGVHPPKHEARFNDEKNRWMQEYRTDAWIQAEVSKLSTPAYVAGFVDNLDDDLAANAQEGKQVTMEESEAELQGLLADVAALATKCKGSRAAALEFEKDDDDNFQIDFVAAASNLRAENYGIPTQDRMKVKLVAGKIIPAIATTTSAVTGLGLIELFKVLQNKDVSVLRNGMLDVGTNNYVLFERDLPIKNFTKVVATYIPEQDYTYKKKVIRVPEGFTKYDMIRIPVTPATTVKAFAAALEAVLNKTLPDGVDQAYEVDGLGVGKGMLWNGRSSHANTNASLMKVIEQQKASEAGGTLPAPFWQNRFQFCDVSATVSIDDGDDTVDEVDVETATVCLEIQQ

[3] = target: AMP-activated protein kinase, AMPK (Homo sapiens) (UniProt P54646+O43741+P54619+Q9UGJ0+Q9Y478+Q13131+Q9UGI9); experiment: AMP-dependent Kinase enzyme assay. An in vitro enzyme assay that detects ADP turnover that is directly proportional to AMPK activity. This uses naive AMPK that is activated during the assay with MK-8722; type: functional; settings: 30 µM
[4] = target: Sialic acid-binding Ig-like lectin 9 (Homo sapiens) (UniProt Q9Y336); experiment: Hs-Siglec9 ALPHAscreen SOP 20170721; settings: 10 µM
Sialic acid-binding Ig-like lectin 9 (Homo sapiens), sequence (Q9Y336 whole entry): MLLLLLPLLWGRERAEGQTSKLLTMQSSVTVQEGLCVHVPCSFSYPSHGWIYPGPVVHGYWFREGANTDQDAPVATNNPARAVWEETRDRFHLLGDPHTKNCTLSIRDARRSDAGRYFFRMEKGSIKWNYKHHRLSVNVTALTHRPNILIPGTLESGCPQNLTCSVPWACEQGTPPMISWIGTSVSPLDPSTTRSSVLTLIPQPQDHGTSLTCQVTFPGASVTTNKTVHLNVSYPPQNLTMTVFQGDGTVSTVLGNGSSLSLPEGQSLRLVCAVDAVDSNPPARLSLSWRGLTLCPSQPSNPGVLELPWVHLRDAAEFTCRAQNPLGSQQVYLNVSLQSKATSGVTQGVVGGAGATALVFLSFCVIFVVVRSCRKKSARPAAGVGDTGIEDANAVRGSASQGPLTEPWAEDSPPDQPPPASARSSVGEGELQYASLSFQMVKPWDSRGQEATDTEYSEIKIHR

Trypanosoma cruzi = experiment: Trypanosoma cruzi phosphomannomutase and mannose-1-phosphate guanylyltransferase assay; type: functional; settings: 10 µM
[5] = target: T2, Arginase-2, mitochondrial (Homo sapiens) (UniProt P78540); experiment: in vitro enzyme assay to detect the production of urea directly proportional to the activity of Arginase II; type: functional; settings: 33.3 µM; also: in the data most compounds retested in dose-response had high values
T2 sequence (whole entry): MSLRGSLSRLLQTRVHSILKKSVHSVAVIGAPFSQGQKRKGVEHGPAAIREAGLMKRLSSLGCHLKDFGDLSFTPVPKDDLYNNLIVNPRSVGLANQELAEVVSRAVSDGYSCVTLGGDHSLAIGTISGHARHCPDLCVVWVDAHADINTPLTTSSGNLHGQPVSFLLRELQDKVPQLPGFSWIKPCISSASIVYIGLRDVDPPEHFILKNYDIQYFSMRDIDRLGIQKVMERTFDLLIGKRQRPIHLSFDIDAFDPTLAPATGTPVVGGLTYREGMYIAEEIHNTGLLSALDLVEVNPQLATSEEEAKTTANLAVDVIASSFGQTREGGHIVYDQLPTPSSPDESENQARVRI

[6] = target: T3, Proteasome subunit beta (Trypanosoma cruzi) (UniProt O96673); experiment: Trypanosoma cruzi proteasome chymotrypsin-like activity (TcProtChymo) assay.; also: in the data most compounds retested in dose-response had high values; type: functional; settings: 9.37 µM
T3 sequence (whole entry): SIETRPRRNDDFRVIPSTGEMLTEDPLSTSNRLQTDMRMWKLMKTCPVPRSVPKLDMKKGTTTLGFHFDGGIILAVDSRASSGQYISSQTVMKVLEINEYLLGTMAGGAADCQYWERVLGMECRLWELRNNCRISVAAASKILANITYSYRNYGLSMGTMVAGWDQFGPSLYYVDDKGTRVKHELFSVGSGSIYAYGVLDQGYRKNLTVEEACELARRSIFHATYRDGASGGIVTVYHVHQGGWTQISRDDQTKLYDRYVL

Homo sapiens = species on record: Homo sapiens; experiment: To identify inhibition of the IFN signalling (Jak-Stat) pathway via expression of an eGFP reporter gene under the control of an IFN-stimulated response element (ISRE) containing MxA promoter.; type: functional; settings: 30 µM
[7] = target: T4, Tyrosyl-tRNA synthetase, putative (Trypanosoma cruzi (strain CL Brener)) (UniProt Q4DSP6); experiment: Trypanosoma cruzi tyrosyl tRNA synthetase (TcYRS) _High Tyrosine SOP; type: functional; settings: 30 µM; also: in the data most compounds retested in dose-response had high values
T4 sequence (whole entry): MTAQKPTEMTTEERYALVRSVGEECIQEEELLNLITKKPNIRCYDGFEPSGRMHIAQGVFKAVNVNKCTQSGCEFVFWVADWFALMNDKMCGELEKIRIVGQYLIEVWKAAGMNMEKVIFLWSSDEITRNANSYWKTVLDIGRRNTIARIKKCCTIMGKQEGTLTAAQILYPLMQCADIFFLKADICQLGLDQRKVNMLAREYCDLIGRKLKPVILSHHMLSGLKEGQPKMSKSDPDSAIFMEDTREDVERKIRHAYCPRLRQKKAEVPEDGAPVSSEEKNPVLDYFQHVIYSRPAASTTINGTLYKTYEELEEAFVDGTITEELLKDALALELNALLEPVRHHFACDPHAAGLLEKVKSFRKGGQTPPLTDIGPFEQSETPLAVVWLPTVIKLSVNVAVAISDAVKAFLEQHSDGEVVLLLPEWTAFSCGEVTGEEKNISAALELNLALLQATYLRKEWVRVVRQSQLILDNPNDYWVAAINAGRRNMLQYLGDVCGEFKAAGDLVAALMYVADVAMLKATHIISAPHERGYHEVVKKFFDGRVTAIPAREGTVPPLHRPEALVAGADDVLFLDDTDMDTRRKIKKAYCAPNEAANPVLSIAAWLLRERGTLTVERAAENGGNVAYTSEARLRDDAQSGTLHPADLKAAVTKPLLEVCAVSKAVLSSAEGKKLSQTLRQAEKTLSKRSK

[8] = target: T4, Tyrosyl-tRNA synthetase, putative (Trypanosoma cruzi (strain CL Brener)); experiment: Trypanosoma cruzi tyrosyl tRNA synthetase (TcYRS) SOP; type: functional; settings: 30 µM
[9] = target: Chromo domain-containing protein 1 (Saccharomyces cerevisiae (strain ATCC 204508 / S288c) (Baker's yeast)) (UniProt P32657); experiment: ScCHD-1 Enzyme Inhibition Assay; type: functional; settings: 30 µM; also: in the data most compounds retested in dose-response had high values
Chromo domain-containing protein 1 (Saccharomyces cerevisiae (strain ATCC 204508 / S288c) (Baker's yeast)), sequence (P32657 whole entry, the tested form may be a part): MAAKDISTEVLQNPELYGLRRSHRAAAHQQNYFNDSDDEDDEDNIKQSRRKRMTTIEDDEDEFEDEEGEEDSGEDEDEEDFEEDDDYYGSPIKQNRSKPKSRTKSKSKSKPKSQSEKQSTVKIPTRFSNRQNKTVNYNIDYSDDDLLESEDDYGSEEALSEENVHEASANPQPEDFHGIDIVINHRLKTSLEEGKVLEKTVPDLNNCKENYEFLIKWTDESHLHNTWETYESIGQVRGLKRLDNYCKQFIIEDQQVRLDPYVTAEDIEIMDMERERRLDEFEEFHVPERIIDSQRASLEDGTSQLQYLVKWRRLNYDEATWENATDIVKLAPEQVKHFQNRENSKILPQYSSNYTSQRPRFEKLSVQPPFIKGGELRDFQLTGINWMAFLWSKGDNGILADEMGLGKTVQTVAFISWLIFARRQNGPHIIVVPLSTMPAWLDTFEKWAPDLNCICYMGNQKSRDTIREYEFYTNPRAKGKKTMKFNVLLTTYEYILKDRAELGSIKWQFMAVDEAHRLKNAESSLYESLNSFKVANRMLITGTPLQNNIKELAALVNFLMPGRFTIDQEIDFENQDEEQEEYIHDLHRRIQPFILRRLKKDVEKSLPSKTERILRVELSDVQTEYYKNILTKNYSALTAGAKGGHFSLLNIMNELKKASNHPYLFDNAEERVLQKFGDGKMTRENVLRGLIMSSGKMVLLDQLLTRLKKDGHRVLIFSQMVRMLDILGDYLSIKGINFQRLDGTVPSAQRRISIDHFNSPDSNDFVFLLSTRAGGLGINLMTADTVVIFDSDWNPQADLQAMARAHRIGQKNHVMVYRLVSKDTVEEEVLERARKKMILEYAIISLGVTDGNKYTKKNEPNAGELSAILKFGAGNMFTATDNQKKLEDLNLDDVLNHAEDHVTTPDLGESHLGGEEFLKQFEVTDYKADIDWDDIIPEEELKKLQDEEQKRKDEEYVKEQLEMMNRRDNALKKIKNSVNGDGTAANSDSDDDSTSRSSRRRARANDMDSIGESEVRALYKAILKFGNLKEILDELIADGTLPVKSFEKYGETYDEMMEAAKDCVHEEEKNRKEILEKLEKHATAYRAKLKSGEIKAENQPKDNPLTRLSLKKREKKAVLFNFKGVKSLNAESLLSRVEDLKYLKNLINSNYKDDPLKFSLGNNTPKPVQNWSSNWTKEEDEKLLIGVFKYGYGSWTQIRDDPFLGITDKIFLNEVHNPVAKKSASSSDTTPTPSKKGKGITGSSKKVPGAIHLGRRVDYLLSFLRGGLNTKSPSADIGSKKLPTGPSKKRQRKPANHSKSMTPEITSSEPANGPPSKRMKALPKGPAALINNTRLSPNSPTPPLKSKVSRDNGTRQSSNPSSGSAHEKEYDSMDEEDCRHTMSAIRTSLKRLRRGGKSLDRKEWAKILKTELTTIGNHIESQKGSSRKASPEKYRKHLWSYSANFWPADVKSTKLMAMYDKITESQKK

Structure (SMILES)	Percent Effect [1]	Percent Effect [2]	Percent Effect [3]	Percent Effect [4]	Percent Effect (Trypanosoma cruzi)	Percent Effect [5]	Percent Effect [6]	Percent Effect (Homo sapiens)	Percent Effect [7]	Percent Effect [8]	Percent Effect [9]
CCn1c(C)nnc1CN(C)C1CCN(Cc2nccn2C)C1 (stereo unspecified)	2.98%	10.8%	-6.53%	-4.6%	-8.7%	2.23%	11.8%	16.4%	9.68%	16.1%	-3.99%
CSCc1cccc(S(=O)(=O)N2CCC(C)CC2)c1	-5.58%	-4%	7.56%	1.46%	-5.5%	-5.11%	7.39%	27.8%	-11.6%	-10.3%	-6.13%
Cc1cccc(-c2nc(CN3CCc4c(ncn4C)C3)no2)c1	-6.97%	2.6%	-1.39%	-3.74%	-7.12%	0.356%	2.7%	21.7%	-0.971%	-2.44%	-2.23%
COc1ncccc1C(=O)N1CCN(C(=O)Cc2ccccn2)CC1	-1.65%	21.5%	-6.89%	-0.0483%	2.36%	-2.37%	18%	17.4%	7.29%	20.2%	-20.3%
O=C(c1ccc[nH]1)N1C[C@H]2CC[C@@H]1CN(C1Cc3ccccc3C1)C2	-0.308%	8.11%	-3.81%	12.3%	3.62%	23.1%	10.7%	-4.7%	6.45%	18.5%	-2.58%
COc1cccc(-n2c(C)cc(C(=O)NS(C)(=O)=O)c2C)c1	-2.83%	20.2%	-2.25%	-3.1%	-4.63%	2.28%	2.21%	8.44%	6.4%	13.9%	-5.99%
COc1ccc(CN2CCOC3(CCCN(c4nnc(C)o4)C3)C2)cc1 (stereo unspecified)	-4.63%	-2.74%	-4.05%	6.97%	5.75%	2%	10.4%	-9.72%	4.17%	-1.24%	-4.74%
CCN1CCN(C(=O)c2nc(C)n(-c3ccccc3Cl)n2)CC1	-9.34%	7.89%	-2.25%	14.9%	5.7%	2.16%	3.81%	-16.5%	4.43%	23.5%	-7.33%
CCC(C)N(C)CCNC(=O)NCc1cccc(-n2cncn2)c1 (stereo unspecified)	-5.23%	5.41%	-2.01%	27.3%	4.59%	0.248%	9.87%	-1.6%	2.15%	6.17%	-12.3%
Cn1cnc2c1CCN(Cc1nc(COc3ccc(F)cc3)no1)C2	-9.01%	7.89%	3.1%	1.46%	-5.7%	1.44%	7.19%	10.3%	0.493%	-6.17%	-0.821%
CCNC(=O)c1nnn(Cc2ccccc2)c1OC	-3.93%	1.33%	3.51%	5.7%	-0.197%	-8.63%	7.95%	-9.5%	5.29%	7.69%	-2.11%
Cn1cc(C2CCCN2C(=O)CCCOCc2ccccc2)cn1 (stereo unspecified)	-4.26%	10.1%	-1.48%	-1.07%	4.25%	-1.9%	7.62%	2.8%	0.493%	3.8%	-7.66%
Cc1ccc(F)c(C(=O)N2CCN(S(C)(=O)=O)[C@@H](C)C2)c1	-1.54%	2.74%	5.45%	3.05%	6.86%	-1.82%	8.7%	8.46%	-2.15%	5%	-2.13%
Cc1cc(CN(C)C(=O)c2cccc(N3CCCC3=O)c2)no1	-1.16%	20.2%	-7.29%	-9%	-4.25%	-0.76%	12.2%	13.3%	3.45%	16.5%	-4.16%
CN1C(=O)CC(C(=O)O)C12CCN(Cc1ccc(F)cc1Cl)CC2 (stereo unspecified)	-3.75%	2.67%	-7.2%	5.97%	3.41%	-0.521%	16%	15.5%	8.2%	13.6%	-3.62%
Cc1nccn1C1CCCN(C(=O)C2=NN(C)C(=O)CC2)C1 (stereo unspecified)	-0.962%	18.9%	2.88%	-10.1%	-3.68%	-4.81%	20.9%	23.8%	4.43%	6.17%	-3.99%
